Drawing on publication PMC7862700, “An all-to-all approach to the identification of sequence-specific readers for epigenetic DNA modifications on cytosine”, this text covers binding signal for one sequence.

What all share (assay): DAPPL (digital affinity profiling via proximity ligation, sequencing); 10 mM Tris-HCl pH 7.5, 50 mM NaCl, 1 mM DTT, 4% glycerol, room temperature, 30 min; GST-TFs on glutathione beads, 16-mer random dsDNA library, 0.1% formaldehyde crosslink after washing; high values mean tight binding
One assay addresses T1, FEV (Homo sapiens, UniProt Q99581 1-238).
T1 sequence: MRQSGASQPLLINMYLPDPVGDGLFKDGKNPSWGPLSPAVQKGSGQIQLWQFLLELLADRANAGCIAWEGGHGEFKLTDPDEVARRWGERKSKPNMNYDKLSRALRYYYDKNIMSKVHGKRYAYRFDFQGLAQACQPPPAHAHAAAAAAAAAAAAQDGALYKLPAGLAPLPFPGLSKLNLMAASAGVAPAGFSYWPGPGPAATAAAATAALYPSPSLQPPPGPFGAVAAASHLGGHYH
The conditions noted are these: protein: recombinant; tags: N-terminal GST; dsDNA, one strand shown. An outline of the steps:
(§1)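 Binding signal is defined as a hexamer's read frequency for one factor over its frequency for the tag-only sample. To obtain reads, GST-fused human transcription factors were expressed in yeast, captured on glutathione beads, barcoded with DNA and pooled with that sample. Pools met 200 nmole of a 16-mer random double-stranded DNA library in Tris/NaCl/DTT/glycerol buffer for 30 min at room temperature before washing, 0.1% formaldehyde crosslinking, proximity ligation (BsaI/T4 ligase, 1 h, 37 °C), PCR and Illumina NextSeq500 sequencing.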

In a further assay the target is ETV5 (Homo sapiens, UniProt P41161 1-510). Particulars: protein: recombinant; tags: N-terminal GST; dsDNA, one strand shown. An outline of the steps: as §1
A further assay has as its target HSF1 (Homo sapiens, UniProt Q00613 1-529). Particulars: protein: recombinant; tags: N-terminal GST; chain copies: 3; dsDNA, one strand shown. An outline of the steps: as §1
The target in another assay is T2, SPIC (Homo sapiens, UniProt Q8N5J4 1-248).
T2 sequence: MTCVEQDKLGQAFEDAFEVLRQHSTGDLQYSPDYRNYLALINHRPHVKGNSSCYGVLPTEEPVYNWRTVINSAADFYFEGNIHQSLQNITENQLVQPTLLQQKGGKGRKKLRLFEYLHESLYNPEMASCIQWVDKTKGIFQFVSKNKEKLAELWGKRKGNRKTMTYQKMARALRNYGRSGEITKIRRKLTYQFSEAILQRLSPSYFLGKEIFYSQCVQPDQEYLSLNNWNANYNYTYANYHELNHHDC
Particulars: protein: recombinant; tags: N-terminal GST; dsDNA, one strand shown. An outline of the steps:
as §1

A further assay deals with ELF4 (Homo sapiens, UniProt Q99607 1-663). Particulars: protein: recombinant; tags: N-terminal GST; dsDNA, one strand shown. Summed up:
as §1

The next assay addresses T3, ELK4 (Homo sapiens, UniProt P28324-2 1-405).
T3 sequence: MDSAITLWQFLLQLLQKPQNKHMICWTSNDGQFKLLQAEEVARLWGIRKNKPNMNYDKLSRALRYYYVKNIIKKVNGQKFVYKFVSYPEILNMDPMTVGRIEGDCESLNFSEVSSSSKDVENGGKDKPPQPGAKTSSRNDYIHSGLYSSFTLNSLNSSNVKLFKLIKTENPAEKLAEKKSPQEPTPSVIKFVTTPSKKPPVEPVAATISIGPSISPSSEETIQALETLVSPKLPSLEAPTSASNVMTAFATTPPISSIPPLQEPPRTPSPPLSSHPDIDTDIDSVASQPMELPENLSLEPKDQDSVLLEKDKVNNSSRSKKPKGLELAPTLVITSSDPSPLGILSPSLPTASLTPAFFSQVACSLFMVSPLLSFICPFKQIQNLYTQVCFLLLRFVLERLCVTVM
Particulars: protein: recombinant; tags: N-terminal GST; dsDNA, one strand shown. Summed up: as §1

In the next assay the target is T4, ETV2 (Homo sapiens, UniProt O00321 1-342).
T4 sequence: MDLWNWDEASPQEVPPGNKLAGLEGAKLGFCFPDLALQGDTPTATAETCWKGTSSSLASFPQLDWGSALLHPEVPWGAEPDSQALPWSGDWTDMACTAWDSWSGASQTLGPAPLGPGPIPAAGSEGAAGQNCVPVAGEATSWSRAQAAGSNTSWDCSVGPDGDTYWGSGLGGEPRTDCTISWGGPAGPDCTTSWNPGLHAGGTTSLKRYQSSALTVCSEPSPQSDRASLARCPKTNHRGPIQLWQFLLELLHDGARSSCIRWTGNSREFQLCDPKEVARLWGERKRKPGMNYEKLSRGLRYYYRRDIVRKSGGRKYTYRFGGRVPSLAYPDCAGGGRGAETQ
Particulars: protein: recombinant; tags: N-terminal GST; dsDNA, one strand shown. Summed up: as §1

The target in the next assay is T5, ELF3 (Homo sapiens, UniProt P78545 1-371).
T5 sequence: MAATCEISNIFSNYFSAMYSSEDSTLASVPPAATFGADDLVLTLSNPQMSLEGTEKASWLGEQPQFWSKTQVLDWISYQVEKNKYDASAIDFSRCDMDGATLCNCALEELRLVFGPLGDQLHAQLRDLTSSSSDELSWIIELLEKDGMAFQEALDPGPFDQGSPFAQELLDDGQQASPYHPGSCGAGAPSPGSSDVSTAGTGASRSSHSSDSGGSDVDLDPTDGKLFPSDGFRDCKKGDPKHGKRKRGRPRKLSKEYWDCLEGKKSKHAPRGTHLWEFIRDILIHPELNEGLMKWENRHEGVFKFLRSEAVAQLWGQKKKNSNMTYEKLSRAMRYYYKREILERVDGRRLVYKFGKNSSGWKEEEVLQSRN
The conditions noted are these: protein: recombinant; tags: N-terminal GST; dsDNA, one strand shown. An outline of the steps: as §1

The target in another assay is CRX (Homo sapiens, UniProt O43186 1-299). The conditions noted are these: protein: recombinant; tags: N-terminal GST; dsDNA, one strand shown. Summed up:
as §1

The target of the next assay is ETV1 (Homo sapiens, UniProt P50549 1-477). The conditions noted are these: protein: recombinant; tags: N-terminal GST; dsDNA, one strand shown. Summed up:
as §1

The target in another assay is T6, ERF (Homo sapiens, UniProt P50548 1-548).
T6 sequence: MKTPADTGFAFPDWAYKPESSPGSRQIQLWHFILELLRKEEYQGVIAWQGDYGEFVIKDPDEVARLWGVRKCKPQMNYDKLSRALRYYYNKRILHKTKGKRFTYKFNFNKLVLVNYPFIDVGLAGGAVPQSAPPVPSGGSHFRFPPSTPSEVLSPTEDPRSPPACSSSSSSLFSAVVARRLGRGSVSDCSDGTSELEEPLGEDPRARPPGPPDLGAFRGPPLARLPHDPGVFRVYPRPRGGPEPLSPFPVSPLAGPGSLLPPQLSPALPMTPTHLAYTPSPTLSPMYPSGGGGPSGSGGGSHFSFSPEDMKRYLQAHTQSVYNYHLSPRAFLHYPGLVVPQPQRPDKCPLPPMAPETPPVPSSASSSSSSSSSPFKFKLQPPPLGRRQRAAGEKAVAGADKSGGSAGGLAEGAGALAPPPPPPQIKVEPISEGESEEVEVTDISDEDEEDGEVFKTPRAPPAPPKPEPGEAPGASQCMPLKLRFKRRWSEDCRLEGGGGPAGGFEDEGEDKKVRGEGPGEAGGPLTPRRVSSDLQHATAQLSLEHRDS
Particulars: protein: recombinant; tags: N-terminal GST; dsDNA, one strand shown. An outline of the steps: as §1

The next assay concerns the target T7, ETV3L (Homo sapiens, UniProt Q6ZN32 1-361).
T7 sequence: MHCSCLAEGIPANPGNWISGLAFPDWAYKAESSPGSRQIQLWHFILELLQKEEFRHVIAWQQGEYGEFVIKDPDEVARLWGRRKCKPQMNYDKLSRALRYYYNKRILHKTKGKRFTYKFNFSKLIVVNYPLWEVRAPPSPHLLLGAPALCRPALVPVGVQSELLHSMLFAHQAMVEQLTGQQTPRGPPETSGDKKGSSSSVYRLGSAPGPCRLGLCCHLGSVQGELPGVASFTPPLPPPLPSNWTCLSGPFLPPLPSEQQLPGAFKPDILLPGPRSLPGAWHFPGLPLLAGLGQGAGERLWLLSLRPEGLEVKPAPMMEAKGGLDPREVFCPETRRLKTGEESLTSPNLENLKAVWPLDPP
The conditions noted are these: protein: recombinant; tags: N-terminal GST; dsDNA, one strand shown. Summed up:
as §1

The target in another assay is T8, ETS2 (Homo sapiens, UniProt P15036 1-469).
T8 sequence: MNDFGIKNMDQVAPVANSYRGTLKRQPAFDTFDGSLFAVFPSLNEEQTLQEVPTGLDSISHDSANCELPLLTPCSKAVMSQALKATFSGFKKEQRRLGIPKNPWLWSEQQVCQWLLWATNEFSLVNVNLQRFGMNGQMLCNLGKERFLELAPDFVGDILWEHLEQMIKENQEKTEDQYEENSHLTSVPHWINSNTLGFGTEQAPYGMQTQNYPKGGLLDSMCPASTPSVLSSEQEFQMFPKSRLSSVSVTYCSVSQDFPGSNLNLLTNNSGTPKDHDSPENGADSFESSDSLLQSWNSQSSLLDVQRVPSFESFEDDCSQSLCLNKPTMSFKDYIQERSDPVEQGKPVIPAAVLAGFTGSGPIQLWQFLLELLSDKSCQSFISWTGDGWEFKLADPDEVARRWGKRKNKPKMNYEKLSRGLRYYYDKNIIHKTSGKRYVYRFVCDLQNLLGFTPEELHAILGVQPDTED
The conditions noted are these: protein: recombinant; tags: N-terminal GST; dsDNA, one strand shown. Summed up:
as §1

The target of another assay is T9, SPDEF (Homo sapiens, UniProt O95238 1-335).
T9 sequence: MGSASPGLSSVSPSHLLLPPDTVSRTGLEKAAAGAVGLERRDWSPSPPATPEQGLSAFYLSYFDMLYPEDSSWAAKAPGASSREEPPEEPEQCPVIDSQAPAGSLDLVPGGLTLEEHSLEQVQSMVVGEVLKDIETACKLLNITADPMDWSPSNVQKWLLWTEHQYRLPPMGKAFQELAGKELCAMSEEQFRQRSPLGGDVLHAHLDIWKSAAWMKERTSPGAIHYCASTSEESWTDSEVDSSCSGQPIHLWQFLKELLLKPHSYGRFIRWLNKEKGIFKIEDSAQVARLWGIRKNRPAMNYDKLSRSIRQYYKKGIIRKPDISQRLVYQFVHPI
The conditions noted are these: protein: recombinant; tags: N-terminal GST; dsDNA, one strand shown. An outline of the steps: as §1

For the next assay, the target named is T10, ETV7 (Homo sapiens, UniProt Q9Y603 1-341).
T10 sequence: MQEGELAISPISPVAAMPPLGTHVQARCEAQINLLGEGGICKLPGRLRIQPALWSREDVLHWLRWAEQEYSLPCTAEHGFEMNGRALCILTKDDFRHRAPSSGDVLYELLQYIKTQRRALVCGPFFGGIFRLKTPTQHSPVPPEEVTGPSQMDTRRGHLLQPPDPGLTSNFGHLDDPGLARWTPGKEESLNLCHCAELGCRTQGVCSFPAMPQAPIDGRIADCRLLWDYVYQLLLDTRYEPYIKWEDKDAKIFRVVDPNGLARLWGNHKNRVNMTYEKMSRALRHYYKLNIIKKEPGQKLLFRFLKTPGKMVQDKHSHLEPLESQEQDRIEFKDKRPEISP
The conditions noted are these: protein: recombinant; tags: N-terminal GST; dsDNA, one strand shown. An outline of the steps:
as §1

A further assay concerns the target T11, ELF5 (Homo sapiens, UniProt Q9UKW6-2 1-255).
T11 sequence: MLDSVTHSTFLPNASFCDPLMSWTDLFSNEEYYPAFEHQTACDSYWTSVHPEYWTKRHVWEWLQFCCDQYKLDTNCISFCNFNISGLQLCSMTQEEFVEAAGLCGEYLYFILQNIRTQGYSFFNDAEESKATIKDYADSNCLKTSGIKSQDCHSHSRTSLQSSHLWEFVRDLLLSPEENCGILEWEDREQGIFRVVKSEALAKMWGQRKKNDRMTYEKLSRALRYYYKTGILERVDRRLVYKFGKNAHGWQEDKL
Particulars: protein: recombinant; tags: N-terminal GST; dsDNA, one strand shown. Summed up:
as §1

The target of the next assay is T12, ETV3 (Homo sapiens, UniProt P41162-2 1-143).
T12 sequence: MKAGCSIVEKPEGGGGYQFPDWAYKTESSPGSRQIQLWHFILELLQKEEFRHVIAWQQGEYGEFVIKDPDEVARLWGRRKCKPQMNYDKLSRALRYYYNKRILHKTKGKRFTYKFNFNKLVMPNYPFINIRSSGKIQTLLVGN
Particulars: protein: recombinant; tags: N-terminal GST; dsDNA, one strand shown. An outline of the steps:
as §1

A further assay has as its target ETV6 (Homo sapiens, UniProt P41212 1-452). The conditions noted are these: protein: recombinant; tags: N-terminal GST; dsDNA, one strand shown. Summed up: as §1

Sequence of ETV5 (P41161 whole entry): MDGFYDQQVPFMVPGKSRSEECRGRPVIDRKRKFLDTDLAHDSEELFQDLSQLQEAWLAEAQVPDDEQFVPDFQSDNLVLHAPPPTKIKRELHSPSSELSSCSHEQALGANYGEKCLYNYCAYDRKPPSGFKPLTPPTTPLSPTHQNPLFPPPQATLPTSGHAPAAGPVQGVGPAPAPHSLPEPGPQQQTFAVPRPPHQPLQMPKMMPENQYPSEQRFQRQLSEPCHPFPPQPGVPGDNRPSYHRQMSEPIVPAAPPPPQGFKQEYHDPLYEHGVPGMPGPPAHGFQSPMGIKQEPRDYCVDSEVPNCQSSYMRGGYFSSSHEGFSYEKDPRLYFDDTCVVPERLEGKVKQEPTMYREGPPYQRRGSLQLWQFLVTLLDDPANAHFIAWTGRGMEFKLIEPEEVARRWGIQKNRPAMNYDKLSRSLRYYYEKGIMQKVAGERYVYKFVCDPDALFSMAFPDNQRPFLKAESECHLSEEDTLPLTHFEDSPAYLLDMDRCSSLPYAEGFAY
Sequence of CRX (O43186 whole entry): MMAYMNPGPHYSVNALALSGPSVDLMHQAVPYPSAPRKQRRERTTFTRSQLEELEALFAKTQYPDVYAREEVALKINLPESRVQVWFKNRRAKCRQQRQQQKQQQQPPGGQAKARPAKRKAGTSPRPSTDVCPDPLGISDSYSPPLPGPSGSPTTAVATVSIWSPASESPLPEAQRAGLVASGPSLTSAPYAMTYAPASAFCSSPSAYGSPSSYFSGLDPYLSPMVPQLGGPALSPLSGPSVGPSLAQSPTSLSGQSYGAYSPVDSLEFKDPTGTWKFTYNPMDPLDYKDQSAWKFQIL
Sequence of ETV1 (P50549 whole entry): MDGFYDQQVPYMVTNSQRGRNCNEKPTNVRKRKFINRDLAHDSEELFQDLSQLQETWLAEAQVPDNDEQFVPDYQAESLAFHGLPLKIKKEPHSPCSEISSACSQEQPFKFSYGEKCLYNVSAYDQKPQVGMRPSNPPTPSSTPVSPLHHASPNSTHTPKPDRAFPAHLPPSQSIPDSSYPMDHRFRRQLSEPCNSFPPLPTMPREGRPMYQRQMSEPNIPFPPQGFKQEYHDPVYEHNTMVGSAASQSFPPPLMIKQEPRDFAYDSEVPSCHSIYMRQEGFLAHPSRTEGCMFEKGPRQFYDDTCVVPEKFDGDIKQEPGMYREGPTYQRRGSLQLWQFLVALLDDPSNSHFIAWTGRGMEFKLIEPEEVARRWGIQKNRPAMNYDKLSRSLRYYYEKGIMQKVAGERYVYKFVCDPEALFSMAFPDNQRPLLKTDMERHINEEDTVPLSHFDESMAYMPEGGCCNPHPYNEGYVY
Sequence of ELF4 (Q99607 whole entry): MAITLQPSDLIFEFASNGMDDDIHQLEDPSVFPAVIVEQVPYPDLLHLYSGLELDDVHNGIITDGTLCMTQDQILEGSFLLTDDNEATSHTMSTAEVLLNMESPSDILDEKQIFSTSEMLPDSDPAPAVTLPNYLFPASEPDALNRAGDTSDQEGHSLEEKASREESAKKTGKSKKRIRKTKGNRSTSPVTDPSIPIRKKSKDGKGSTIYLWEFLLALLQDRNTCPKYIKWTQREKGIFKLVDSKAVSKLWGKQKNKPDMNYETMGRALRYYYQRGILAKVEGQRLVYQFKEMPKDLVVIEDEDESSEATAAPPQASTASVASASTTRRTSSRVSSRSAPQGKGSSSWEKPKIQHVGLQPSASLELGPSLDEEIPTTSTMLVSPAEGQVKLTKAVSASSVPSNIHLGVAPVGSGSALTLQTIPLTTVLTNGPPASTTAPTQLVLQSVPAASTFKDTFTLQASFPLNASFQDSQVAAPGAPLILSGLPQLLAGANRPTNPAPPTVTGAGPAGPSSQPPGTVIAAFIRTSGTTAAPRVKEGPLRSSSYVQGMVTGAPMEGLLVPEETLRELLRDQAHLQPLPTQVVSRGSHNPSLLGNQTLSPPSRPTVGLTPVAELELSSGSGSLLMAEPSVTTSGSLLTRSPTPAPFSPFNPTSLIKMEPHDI
Sequence of HSF1 (Q00613 whole entry): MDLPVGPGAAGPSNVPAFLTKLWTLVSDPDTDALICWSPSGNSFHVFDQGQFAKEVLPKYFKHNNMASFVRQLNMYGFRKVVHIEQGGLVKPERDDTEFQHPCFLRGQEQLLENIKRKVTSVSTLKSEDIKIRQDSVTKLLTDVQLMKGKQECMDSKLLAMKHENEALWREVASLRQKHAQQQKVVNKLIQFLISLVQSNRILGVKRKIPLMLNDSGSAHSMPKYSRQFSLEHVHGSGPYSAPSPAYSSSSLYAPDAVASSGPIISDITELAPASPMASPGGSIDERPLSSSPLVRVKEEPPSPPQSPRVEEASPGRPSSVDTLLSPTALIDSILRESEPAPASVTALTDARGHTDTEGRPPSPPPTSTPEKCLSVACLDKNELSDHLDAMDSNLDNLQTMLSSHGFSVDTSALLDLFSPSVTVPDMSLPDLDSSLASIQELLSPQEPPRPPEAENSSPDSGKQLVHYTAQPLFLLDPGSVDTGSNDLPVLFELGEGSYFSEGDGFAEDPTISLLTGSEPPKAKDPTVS
Sequence of ETV6 (P41212 whole entry): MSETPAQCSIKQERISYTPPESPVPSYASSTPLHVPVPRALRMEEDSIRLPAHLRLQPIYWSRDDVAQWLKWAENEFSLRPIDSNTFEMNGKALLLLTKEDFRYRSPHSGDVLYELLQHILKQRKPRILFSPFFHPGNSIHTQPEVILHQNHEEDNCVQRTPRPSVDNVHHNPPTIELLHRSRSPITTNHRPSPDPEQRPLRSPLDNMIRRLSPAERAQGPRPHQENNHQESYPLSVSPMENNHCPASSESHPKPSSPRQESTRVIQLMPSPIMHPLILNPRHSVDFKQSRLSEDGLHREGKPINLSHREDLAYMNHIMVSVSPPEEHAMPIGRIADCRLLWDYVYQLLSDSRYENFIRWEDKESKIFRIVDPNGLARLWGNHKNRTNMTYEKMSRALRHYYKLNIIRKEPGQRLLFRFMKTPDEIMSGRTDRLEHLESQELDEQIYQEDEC

Consider TTAAGC, for which the binding signal with FEV is 1.18 fold enrichment (6-mer frequency, TF over GST control); with ETV5, 1.12 fold enrichment (6-mer frequency, TF over GST control); with HSF1, 2.25 fold enrichment (6-mer frequency, TF over GST control); with SPIC it was 1.19 fold enrichment (6-mer frequency, TF over GST control); in the assay with ELF4, 1.22 fold enrichment (6-mer frequency, TF over GST control); in the assay with ELK4, 1.15 fold enrichment (6-mer frequency, TF over GST control). Moreover, the binding signal in the assay with ETV2 is 1.03 fold enrichment (6-mer frequency, TF over GST control); with ELF3, 1.1 fold enrichment (6-mer frequency, TF over GST control); in the assay with CRX, 3.77 fold enrichment (6-mer frequency, TF over GST control); in the assay with ETV1, 1.11 fold enrichment (6-mer frequency, TF over GST control); with ERF, 1.21 fold enrichment (6-mer frequency, TF over GST control); in the assay with ETV3L, 1.22 fold enrichment (6-mer frequency, TF over GST control). The binding signal in the assay with ETS2 was 1.13 fold enrichment (6-mer frequency, TF over GST control); with SPDEF, 1.04 fold enrichment (6-mer frequency, TF over GST control); in the assay with ETV7, 1.13 fold enrichment (6-mer frequency, TF over GST control); with ELF5 it was 1.14 fold enrichment (6-mer frequency, TF over GST control); with ETV3, 1.22 fold enrichment (6-mer frequency, TF over GST control); with ETV6, 1.06 fold enrichment (6-mer frequency, TF over GST control).
